# Compound activity from PubChem.
# GC-B act: GC-B (human) receptor activation. AID 1920062. HEK293-GC-B cells, CNP EC30, cGMP TR-FRET; 0% at EC30 CNP, 100% saturating CNP. P20594. hit rate 0.11% among 370,000. activation, % at 10 µM;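 active means activation at 10 µM reaching about 35% in either raw or pattern-adjusted values, limit read from the data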
# NPR1 activator: GC-A (human) enzyme activation. hit rate 0.14% among 370,000. P16066. activation, % at 10 µM. HEK293 GC-A cells, cGMP TR-FRET, EC30 ANP; 0% at EC30 ANP, 100% saturating ANP. AID 1671463; in the data active means activation above about 40%
# ADAM10 inh: ADAM10 inhibition, QFRET primary screen; O14672; recombinant ADAM10, EDANS/DABCYL FRET peptide cleavage, 3 h; inhibition, % at 7 µM; hit rate 0.62% among 370,000; AID 720582;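 active means inhibition above a per-campaign cutoff equal to the mean of compounds falling between control-based bounds plus 3 SD, cut at about 20% in these data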;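 further: 0% = DMSO wells while the 100% control is not disclosed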
# ADAM17 inh: inhibitors of human ADAM17; P78536; recombinant ADAM17, EDANS/DABCYL FRET peptide cleavage; inhibition, % at 6.95 µM; hit rate 0.83% among 370,000; AID 720648;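 active means inhibition above the mean of compounds lying between control limits plus 3 SD, set per campaign, cut at about 8.5% in these data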;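 further: 0% = DMSO-only wells as the low control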
# Target sequence (P78536 215-824 limits assumed): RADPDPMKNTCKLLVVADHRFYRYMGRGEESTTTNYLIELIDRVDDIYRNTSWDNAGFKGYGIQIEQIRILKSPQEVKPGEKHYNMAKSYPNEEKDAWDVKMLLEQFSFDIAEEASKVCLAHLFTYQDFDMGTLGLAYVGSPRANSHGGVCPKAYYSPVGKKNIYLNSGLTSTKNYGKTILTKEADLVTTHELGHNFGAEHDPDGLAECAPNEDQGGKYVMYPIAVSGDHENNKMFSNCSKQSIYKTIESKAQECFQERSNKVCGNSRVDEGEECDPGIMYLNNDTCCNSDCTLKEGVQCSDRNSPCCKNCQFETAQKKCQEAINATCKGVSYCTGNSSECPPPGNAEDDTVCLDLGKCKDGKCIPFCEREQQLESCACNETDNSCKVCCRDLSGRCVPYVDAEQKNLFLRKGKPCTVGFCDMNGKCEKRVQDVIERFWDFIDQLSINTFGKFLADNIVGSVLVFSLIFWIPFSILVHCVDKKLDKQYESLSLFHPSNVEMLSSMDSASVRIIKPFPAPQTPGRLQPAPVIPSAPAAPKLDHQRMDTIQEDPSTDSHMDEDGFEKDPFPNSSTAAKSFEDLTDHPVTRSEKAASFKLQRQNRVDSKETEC
# ADAM10 confirm: confirmation of inhibitors of human ADAM10 | ADAM10 QFRET peptide cleavage, EDANS fluorescence | shares compounds with ADAM10 inh | AID 743208 | hit rate 1% among 2,100 | inhibition, % at 6.95 µM;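 active means inhibition above about 20% chosen separately for each screening run, limit read from the data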;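 further: 0% = DMSO wells and 100% = marimastat wells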
# ADAM17 counter: ADAM17 inhibition, counter-screen for ADAM10 exosite hits | AID 743214 | inhibition, % at 6.95 µM | shares compounds with ADAM10 inh | hit rate 0.5% among 2,100 | ADAM17 QFRET peptide cleavage, EDANS fluorescence;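 active means mean triplicate inhibition above the solvent-only control wells' mean plus 3 SD, cut at about 12% in these data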;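 further: 0% = DMSO wells and 100% = marimastat wells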
# ADAM10 counter: counter-screen for ADAM17 exosite inhibitors: inhibitors of human ADAM10; inhibition, % at 6.95 µM; shares compounds with ADAM17 inh; recombinant ADAM10, EDANS/DABCYL FRET peptide cleavage, 3 h; hit rate 47% among 2,900;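 active means mean inhibition over the triplicate runs exceeds the activity threshold set in the earlier primary screen, cut at about 20% in these data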;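 further: 0% = DMSO wells and 100% = marimastat wells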
# ADAM17 confirm: human ADAM17 inhibition, confirmation; shares compounds with ADAM17 inh; recombinant ADAM17, EDANS/DABCYL QFRET peptide cleavage; inhibition, % at 6.95 µM; hit rate 65% among 2,900;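 active means mean inhibition across replicates above the hit cutoff set in the primary screen, cut at about 8.5% in these data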;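 further: 0% = DMSO wells and 100% = marimastat wells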
# Numbers without * were called inactive; / = not tested or not shown. This is a sample that favours compounds with a hit; in the whole collection about 1.3% have one here.
SMILES,GC-B act,NPR1 activator,ADAM10 inh,ADAM17 inh,ADAM10 confirm,ADAM17 counter,ADAM10 counter,ADAM17 confirm
O=C(N1CCCCC1)C1(S(=O)(=O)c2ccccc2)CC=CC1,1,1,-5,-3,/,/,/,/
CC(C)(C)c1nnc(SCC(=O)Nc2ccc(N3CCCCC3)cc2)n1N,-3,1,-1,-5,/,/,/,/
COc1ccccc1CNS(=O)(=O)c1cc(-c2cc(C)no2)ccc1C(C)C,-4,-4,32*,11*,2,1,17,12*
COc1ccc(NC(=O)CSc2n[nH]c(-c3ccncc3)n2)cc1Cl,-15,-5,-9,0,/,/,/,/
COc1ccc(C(=O)CC(Nc2ccc([N+](=O)[O-])cc2)c2ccc(Cl)cc2)cc1 (centres undefined),0,-5,22*,13*,9,3,38*,18*
CC1(Cc2ccc(C(F)(F)F)o2)C(=O)Nc2ccc(-c3cccc(C(F)(F)F)c3)cc21 (centres undefined),7,-4,28*,17*,14,5,32*,21*
COc1cccc(C(=O)N(CCN2CCOCC2)Cc2ccc(OC)c(OC)c2)c1,-7,3,4,7,/,/,/,/
COc1ccc(NC(=S)NNc2ccc([N+](=O)[O-])cc2S(=O)(=O)Nc2ccc(C)cc2C)cc1,11,0,4,7,/,/,/,/
Cc1cc2oc(=O)cc(-c3ccccc3)c2c(C)c1-c1ccc(O)cc1,-16,-19,33*,16*,8,3,19,13*
CCCc1nc2ccccc2c(C(=O)OCC(=O)Nc2ccc(S(=O)(=O)N3CCOCC3)cc2)c1CC,2,0,40*,18*,10,4,30*,18*
COc1ccc(OC)c(NC(=O)COC(=O)CCC2CCCC2)c1,4,0,-2,1,/,/,/,/
COc1ccc(NC(=O)c2cc(-c3cc(F)ccc3OC(C)C)n[nH]2)c(OC)c1,3,7,21*,15*,7,5,11,6
Cc1ccc2c(c1)-n1c(nc3cc(F)ccc3c1=O)C(Cc1ccccc1)NC2=O (centres undefined),8,-2,-2,-3,/,/,/,/
COC(=O)[C@]12C[C@H](CC(=O)NCc3cccc4ccccc34)C(=O)N(Cc3ccco3)C1=C[C@H](C(C)C)O[C@@H]2C1CC1,-8,-5,12,7,/,/,/,/
COc1ccc(CN2C(=O)[C@H]3Cc4c([nH]c5ccccc45)C(C)(C)N3C2=O)cc1,12,14,22*,8.9*,4,1,30*,17*
Cc1cc(C)n(-c2ccc(C(=O)NCC(c3ccco3)N3CCCC3)cc2)n1 (centres undefined),0,0,-9,-7,/,/,/,/
Brc1ccc(C2C3=C(Nc4ncnn42)c2ccccc2OC3c2ccncc2)cc1 (centres undefined),-17,-34,-308,-78,/,/,/,/
CCOC1=C2[C@@H](CN(S(=O)(=O)c3ccc(C)cc3)[C@H]2c2cccc3ccccc23)[C@H]2C(=O)N(Cc3ccccc3)C(=O)[C@H]2C1,-2,6,25*,8.8*,8,2,21*,14*
Cc1ccc2c(c1)-n1c(nc3cc(C)ccc3c1=O)C(Cc1ccccc1)NC2=O (centres undefined),15,-3,21*,17*,6,2,7,6
Oc1ccccc1C1SC(c2ccccc2O)SC(c2ccccc2O)S1 (centres undefined),1,2,35*,11*,8,3,42*,23*
O=C(OCC(=O)c1c[nH]c2ccccc12)c1ccc(F)c(S(=O)(=O)N2CCOCC2)c1,0,-4,7,2,/,/,/,/
O=[N+]([O-])c1cc([N+](=O)[O-])c(Oc2cccc3ccccc23)cc1NN1CCCCC1,6,1,-14,-2,/,/,/,/
CCn1c(SCC(=O)Nc2cccc(NC(=O)c3ccco3)c2)nnc1-c1cccs1,6,0,5,-1,/,/,/,/
COCCN=c1scc(-c2cc(OC)c(OC)c(OC)c2)n1/N=C/c1c(C)[nH]c2ccccc12,4,1,26*,17*,18,8,7,17*
O=C(NCC1COc2ccccc2O1)c1cccc(S(=O)(=O)N2CCN(c3ccccc3)CC2)c1 (centres undefined),1,-2,21*,9.9*,6,2,13,13*
SMILES,GC-B act,NPR1 activator,ADAM10 inh,ADAM17 inh,ADAM10 confirm,ADAM17 counter,ADAM10 counter,ADAM17 confirm
Cc1ccc(S(=O)(=O)Nc2ccc(-c3nnc(SCc4ccccc4Cl)o3)cc2)cc1,4,4,23*,9.6*,11,3,34*,17*
O=C(COC(=O)c1ccc(Sc2ncn[nH]2)c([N+](=O)[O-])c1)Nc1ccc(Cl)c(Cl)c1,-5,-2,20*,10.0*,8,1,38*,20*
CC(C)(C)S(=O)N1Cc2cc(C(=O)NCc3ccc4c(c3)OCO4)nc(-c3cccc(-c4cc5ccccc5o4)c3)c2[C@@H]1CCO (some centres undefined),-2,9,-2,3,/,/,/,/
CC(=O)C(N=Nc1ccccc1)(Sc1nnc(-c2ccccc2)n1-c1ccccc1)C(C)=O,-28,-45,26*,14*,4,2,13,10*
CCN1C(=O)[C@@H]2[C@@H](c3ccc(-c4ccc(Cl)c(Cl)c4)c(OC)c3)N3CCC[C@@]3(C(=O)OC)[C@@H]2C1=O,-2,3,15,6,/,/,/,/
COc1ccc(CNC(=O)CSC(=S)N2CCCC2)cc1,-1,0,0,-9,/,/,/,/
COCc1ccc(C(=O)N2CCCC(N(C)CCc3ccccc3)C2)s1 (centres undefined),-3,1,-8,-2,/,/,/,/
N#C[C@@H]1N[C@H](CO)[C@@H]1c1ccccc1,7,0,-6,-1,/,/,/,/
C(=C\c1ccccc1)/CN1CCN(C(c2ccccc2)c2nnnn2-c2ccc3c(c2)OCCO3)CC1 (centres undefined),-10,-2,29*,14*,5,2,20*,9.9*
COc1ccc(C2CC(O)(c3ccccc3)Oc3c(C)ccc(C)c32)cc1 (centres undefined),-2,-5,36*,19*,7,3,18,13*
